SMILES strings stand for the structures. Results filed as inconclusive are left out. A call without a number means that no potency is given here. Active and inactive are the calls of the source. Calls come from the whole dose curve; as a rule, active = well fitted activation curve with a large enough effect in the repeat runs; inconclusive = weak or mixed curves, or effect the other way; inactive = no such curve, though single readings can be large or run the other way.
Potency is the fitted concentration of half-maximal effect.

The nature of this assay: qHTS assay to identify small molecule agonists of the retinoic acid receptor (RAR) signaling pathway (AID 1159553). The following applies: C3RL4 RARE luciferase reporter, agonist, 6 h; series mostly up to 73.3 µM. From the text:
National Center for Advancing Translational Sciences [NCATS] NIH Chemical Genomics Center [NCGC] U.S. Environmental Protection Agency [EPA] National Institutes of Environmental Health Sciences [NIEHS] National Toxicology Program [NTP] Assay overview: All-trans Retinoic acid (atRA) is the potent natural metabolite of retinol and plays an important role in normal embryonic development and maintenance of cellular phenotype in adult animals. atRA is the activating ligand for the retinoic acid receptors (RARs) which form heterodimers with retinoid X receptors (RXRs) on the retinoic acid response element (RARE). Through activation of the RAR/RXRs nuclear receptors, atRA regulates the transcription of a large number of protein-coding genes and regulatory RNAs. Intracellular levels of atRA are controlled by the retinol signaling pathway (RSP) that regulates the biosynthesis and catabolism of atRA to maintain physiological levels. Chemicals that interfere with the RSP can cause abnormal intracellular levels of atRA and therefore are potential developmental toxicants. To assess compounds for the potential adverse effect on embryonic development through interfering with retinol signaling, a cell-based RARE luciferase reporter gene assay was used. C3RL4 cell line (OARSA/CFSAN/FDA, Laurel, MD) was used to screen Tox21 10K compound library for identifying activators of the RSP.
Assay Protocol Summary: C3RL4 cells were seeded at 1,000/well in 5 uL of assay medium into white solid 1,536-well tissue culture plates (Greiner Bio-One North America Inc. Monroe, NC) using a Multidrop Combi (Thermo Scientific, Waltham, MA) dispenser. After incubation at 37 C and 5% CO2 for an overnight, 23 nL of compounds dissolved in DMSO, positive control or DMSO only were transferred by a Pintool station (Kalypsys, San Diego, CA). After 6 hr incubation at 37 C and 5% CO2, 5 uL of Amplite Luciferase reagent (AAT Bioquest Inc. Sunnyvale, CA) was added to each assay plate using a Flying Reagent Dispenser (FRD) (Aurora Discovery, San Diego, CA). Luminescence was quantified on a ViewLux plate reader (PerkinElmer, Waltham, MA) after 30 min incubation at room temperature.
(In qHTS, concentration-response curves come from the screen itself.)
With `Nc1nc(N)nc(N)n1`, the Potency result is “inactive”.

Take `CCc1ccc(C(=O)NN(C(=O)c2cc(C)cc(C)c2)C(C)(C)C)cc1`: the Potency result was “inactive”.

For the compound `CCOC(=O)C(Cl)C(C)=O` (stereo not given), the Potency result is “inactive”.

In the case of `Cl/C=C\Cl`, the Potency entry is “inactive”.

Take `NC(=O)C(Cl)(Cl)Cl`: the Potency entry was “inactive”.

As for `ClCCCCBr`, the Potency result is “inactive”.

Consider `[O-][Cl+]O`, for which the Potency result was “inactive”.

Turning to `COCCOCCO`, the Potency result was “inactive”.

Consider `CCCCCCCCOC(=O)c1ccc(C(=O)OCCCCCCCC)c(C(=O)OCCCCCCCC)c1`, for which the Potency entry is “inactive”.

As to `Cc1c(F)c(F)c(COC(=O)C2C(/C=C(\Cl)C(F)(F)F)C2(C)C)c(F)c1F` (stereo not given), the Potency entry was “inactive”.

Take `CCOC(=O)[C@]1(c2ccccc2)Oc2ccccc2[C@@H]1N`: the Potency result was “inactive”.

In the case of `CCCCCCCCCC(=O)O[C@H]1CC[C@H]2[C@@H]3CCC4=CC(=O)CC[C@@H]4[C@H]3CC[C@]12C`, the Potency entry was “inactive”.

On to `S=C=NCc1ccccc1`, for which the Potency is 69.3 µM (active).

For the compound `O=Cc1ccc2c(c1)OCO2`, the Potency entry was “inactive”.

`COC(=O)C(Br)CBr` (stereo not given): the Potency result was “inactive”.

On to `BrCCCCBr`, for which the Potency result is “inactive”.

`CN(N=O)c1ccc([N+](=O)[O-])cc1`: the Potency entry was “inactive”.

Regarding `CCC(Cl)CCl` (stereo not given), the Potency entry was “inactive”.

Consider `O=C(O)c1ccccc1C(=O)Nc1cccc2ccccc12`, for which the Potency entry was “inactive”.

Turning to `C[N+](C)(C)CCCl`, the Potency entry was “inactive”.

As for `O=C(NCc1cccnc1)Nc1ccc([N+](=O)[O-])cc1`, the Potency entry is “inactive”.

For `Cn1cc[n+](C)c1` (tested in a mixture with another compound), the Potency result was “inactive”.

For `CCCC(Cn1cncn1)c1ccc(Cl)cc1Cl` (stereo not given), the Potency result was “inactive”.

For the compound `C=CCN1CC[C@]23c4c5ccc(O)c4O[C@H]2C(=O)CC[C@@]3(O)[C@H]1C5`, the Potency entry was “inactive”.

As to `Nc1nc(=S)[nH][nH]1`, the Potency result is “inactive”.

For the compound `II`, the Potency entry is “inactive”.

As to `CC(c1ccc(O)cc1)(c1ccc(O)cc1)c1ccc(O)cc1`, the Potency entry was “inactive”.

As to `CNC(C)Cc1ccccc1OC` (stereo not given), the Potency entry was “inactive”.

Turning to `COC(C)(C)CCC[C@H](C)C/C=C/C(C)=C/C(=O)OC(C)C`, the Potency result is “inactive”.

As to `C=C(C#N)CCC#N`, the Potency entry is “inactive”.

Regarding `O=NN1CCNCC1`, the Potency result is “inactive”.

`N#CCc1ccccc1`: the Potency result is “inactive”.

Consider `O=C(C(Cl)(Cl)Cl)C(Cl)(Cl)Cl`, for which the Potency result was “inactive”.

Regarding `c1ccc(C2CC2)c(OCC2=NCCN2)c1`, the Potency entry was “inactive”.

As to `CN1C(=O)NC(=O)C(C)(C2=CCCCC2)C1=O` (stereo not given), the Potency result was “inactive”.

`O=C(O)COc1ccc(Cl)cc1`: the Potency entry is “inactive”.

With `CC(=O)C(C)(C)C`, the Potency result was “inactive”.

With `CO[C@@H]1[C@H](OC(=O)NC(=O)CCl)CC[C@]2(CO2)[C@H]1[C@@]1(C)O[C@@H]1CC=C(C)C`, the Potency entry is “inactive”.

For the compound `CCBr`, the Potency entry was “inactive”.

For `CCCCN(N=O)C(=N)N[N+](=O)[O-]`, the Potency result was “inactive”.

The record behind these values is PubChem BioAssay (Tox21).
